The panel holds about 83,000 compounds, 20% with a hit somewhere; the sample as a whole holds those more often.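 Single-concentration screen, 48 h exposure, 96-well plates. Endpoint: percent growth. Below 10 = active.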 Values without a mark were called inactive. Activity calls are given as the source filed them.
Legend:
Experiment in all cases: NCI-60 one-dose screen, 48 h (100 = growth as untreated, 0 = no growth, -100 = all killed)
Details in all cases: 10 µM unless noted
[1] = system: DU-145 prostate
[2] = system: K-562 leukemia
[3] = system: MALME-3M melanoma
[4] = system: MDA-MB-231 breast
[5] = system: RXF 393 renal
[6] = system: SF-268 CNS
[7] = system: SF-295 CNS
[8] = system: SF-539 CNS
[9] = system: UACC-257 melanoma
[10] = system: M14 melanoma
[11] = system: HCT-15 colon
[12] = system: SNB-75 CNS
[13] = system: SNB-19 CNS
[14] = system: U251 CNS
[15] = system: PC-3 prostate
[16] = system: SK-MEL-5 melanoma
[17] = system: UACC-62 melanoma
[18] = system: LOX IMVI melanoma
[19] = system: SK-MEL-28 melanoma
[20] = system: HT29 colon

Compound	growth [1]	growth [2]	growth [3]	growth [4]	growth [5]	growth [6]	growth [7]	growth [8]	growth [9]	growth [10]	growth [11]	growth [12]	growth [13]	growth [14]	growth [15]	growth [16]	growth [17]	growth [18]	growth [19]	growth [20]
COc1cc(/C=C2\CN(S(=O)(=O)c3ccc(C)cc3)C/C(=C\c3cc(CN4CCOCC4)c(O)c(OC)c3)C2=O)cc(CN2CCOCC2)c1O	29.1%	10.4%	-25.7% (active)	5.67% (active)	-87.3% (active)	7.91% (active)	-34.1% (active)	-3.63% (active)	-28.6% (active)	-40.5% (active)	-31.3% (active)	25.8%	12.9%	15.5%	2.79% (active)	-63.4% (active)	-45.8% (active)	-49.3% (active)	-33.2% (active)	
Cc1ccc2c(c1)C(=O)/C(=C\Nc1ccc(C(N)=O)cc1)C(O)O2 (stereo not drawn)	107%	97.7%	86.7%	83.1%	111%	82.8%	94%	99.8%	118%		85.9%	74.8%	106%	85.6%	76.4%	104%	106%	85.3%	99.8%	105%
O=c1oc2c(cc1-c1ccc([N+](=O)[O-])cc1)C(O)Oc1ccccc1-2 (stereo not drawn)	142%	76.8%	77.6%	114%	49.1%	94.7%	67.9%	93.8%	89.3%		92.2%	111%	83.4%	97.6%	57.5%	80.4%	78.7%	98.9%	99.4%	99.9%
COc1cc(Cl)cc(-c2nn(-c3cccc(NC(=O)c4cc(C(F)(F)F)cc(C(F)(F)F)c4)c3)cc2-c2ccncc2)c1	78.2%	38%	104%	56.7%	67.7%	89.2%	42.1%	80%	79.3%	67.3%	58.6%	60.8%	86.4%	60.7%	35.6%	67.3%	81.4%	76.1%	78.8%	
COc1ccc(-c2cc(-c3cccnc3)nc(S(=O)(=O)CC(=O)Nc3ccc(C)cc3)c2C#N)cc1OC	95%	102%	94.7%	77.6%	90.4%	83.5%	97.9%	95.1%	104%	111%	95.1%	78.7%	94.6%	91.7%	83.7%		99.4%	88.9%	102%	
O=C(CSc1nnc(-c2cc(-c3ccccc3)nc3ccccc23)o1)c1ccc(Br)cc1	106%	91%	97.3%	95.4%	108%	93.8%	107%	99.6%	111%	101%	109%	97.4%	93.2%	98.2%	107%	103%	94.8%	101%	113%	
Cc1cc(C)cc(S(=O)(=O)n2ccc(-c3ccc4c(c3)CCC(C)(C)O4)n2)c1	89.8%	85.7%	82.9%	93.5%	77.3%	88.3%	85%	99.9%	89.6%	82.7%	82.3%	87.2%	94.6%	85.6%	82.4%	82.9%	73.9%	95%	102%	
Cc1cc(C)nc(NS(=O)(=O)c2ccc(Nc3nc4nc(SCc5ccccc5)nc(-c5ccc(O)cc5)c4c(=O)[nH]3)cc2)n1	136%	84.2%	67.7%	93.8%	78.6%	84%	83.3%	98.9%	113%		109%	88.3%	74.9%	94.6%	67.7%	99.5%	83.5%	101%	86.3%	123%
O=C1CNc2cc(Cl)ccc2N1	121%	104%	104%	98.3%	101%	103%	105%	106%	113%	114%	109%	89.8%	107%	101%	104%	99.9%	101%	101%	107%	
COc1ccc(-c2cc(-c3cccnc3)nc3sc(C(=O)Nc4ccccc4)c(N)c23)cc1OC	54.6%	34.2%	109%	69.7%	76%	69%	77.2%	73.3%	107%	66.3%	63.5%	82.8%	79.8%	61.3%	56.9%	75.1%	69.3%	60%	73.3%	
O=C1c2cccc(NCCN=Cc3ccccc3O)c2C(=O)c2c(NCCN=Cc3ccccc3O)cccc21	16%	38%	21.8%	21%	33.9%	7.05% (active)	49.8%	22.4%	94.6%		38.7%	29.3%	14.3%	7.41% (active)	10.2%	52.7%	81.5%		50.2%	-4.87% (active)
O=C1/C(=C/c2ccccc2Cl)CCc2ccccc21	108%	105%	104%	111%	107%	96.7%	65.3%	106%		104%	104%	105%	89.7%		95.6%	102%	94.2%	91.7%	101%	97.2%
COc1ccc2[nH]c(=O)c(CNc3ccc(Nc4nccc(-c5ccc(Cl)cc5)n4)cc3)cc2c1	84.8%	68.6%	97.7%	84.9%	101%	71.9%	110%	104%		111%	74.3%	106%	95.4%		71.4%	95.6%	96.7%	97.1%	112%	76%
O=c1ncc(-c2ccc(C(F)(F)F)cc2)c(NC2CCCCCC2)[nH]1	78.5%	30%	-26.4% (active)	79%	76.4%	62.3%	3% (active)	91.7%		34.8%	103%	87%	54.9%		25.7%	20.9%	29.6%	57.9%	49.3%	56.5%
COc1cc2c(cc1OC)C(CC1(O)CCCCC1)N(S(=O)(=O)c1ccc(C)cc1)CC2 (stereo not drawn)	32.3% [100 µM]	10.8% [100 µM]	18.9% [100 µM]	40.8% [100 µM]	48.9% [100 µM]	26.3% [100 µM]	3.6% [100 µM] (active)		22.4% [100 µM]	13% [100 µM]	22.7% [100 µM]	40.8% [100 µM]	48.9% [100 µM]	34.1% [100 µM]	2.56% [100 µM] (active)	18.7% [100 µM]	27.4% [100 µM]	29.3% [100 µM]	55% [100 µM]	21.1% [100 µM]
Cc1nn(-c2ccccc2)c2nc(N)c(C3=NCCO3)nc12	114%	102%	88.6%	87%	108%	111%	90.8%	99.6%		105%	98%	73.1%	100%		81.4%	97.4%	96.5%	94.7%	103%	100%

Reference: PubChem BioAssay (NCI)
